The results in this text go back to PubChem BioAssay (NCATS).

A number with no mark means an inactive call. Inconclusive results are not listed. Active and inactive are the calls of the source. Unless noted, calls follow the shape of the dose curve; as a rule, active = well fitted curve in the direction sought with a large enough effect; inconclusive = small, poorly fitted or top-dose-only effect, or another doubt; inactive = no such curve, though single readings can be large; an effect the other way counts as inactive or inconclusive.

Experiment [1] concerns the target Cytochrome P450 3A4 (Homo sapiens) (UniProt P08684). Description: qHTS Assay for Inhibitors and Substrates of Cytochrome P450 3A4 (AID 884). Also: nearly all actives have a fitted effect of over 50% in size. Also: potency is read from the fitted curve at half-maximal effect. As to activity change, negative = inhibition: series mostly up to about 57 µM; % is scaled to controls: 0 for no effect and ±100 for the full control effect. In a few lines: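 Luminescent readout of luciferin produced by CYP3A4 (20 nM) dealkylation of Luciferin-PPXE, 25 uM (its KM). NADPH-driven reaction ran 60 min at RT after 10 min compound preincubation; data scaled to 57 uM ketoconazole as 100% inhibition.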
Background: qHTS replaces the single test concentration by a dilution series.

Experiment [2] concerns the target Cytochrome P450 2D6 (Homo sapiens) (UniProt P10635). The experiment in a line: qHTS Assay for Inhibitors and Substrates of Cytochrome P450 2D6 (AID 891). Also: nearly all actives have a fitted effect of over 60% in size. Also: potency is read from the fitted curve at half-maximal effect.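 As to activity change, negative = inhibition: luciferin methyl ether substrate demethylated by CYP2D6 with NADPH regeneration; % is scaled to controls: 0 for no effect and ±100 for the full control effect.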 In a few lines: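 Luminescent read-out of luciferin formed by 5 nM human CYP2D6 demethylating 30 uM Luciferin-ME EGE (Km level) over 60 min at room temperature after NADPH regeneration addition. Data normalized to full inhibition by 1.43 uM quinidine.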

The target of experiment [3] is Cytochrome P450 2C19 (Homo sapiens) (UniProt P33261). The experiment in a line: qHTS Assay for Inhibitors and Substrates of Cytochrome P450 2C19 (AID 899). Also: nearly all actives have a fitted effect of over 60% in size. Also: potency is read from the fitted curve at half-maximal effect. Put shortly: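 5 nM human CYP2C19 with 10uM Luciferin-H EGE (at KM) in 50mM KPO4, compound preincubated 10 min at 37C, then NADPH regeneration for 60 min at 37C. Luciferin read by luminescence after detection reagent; normalized to 57uM ketoconazole as full inhibition.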
Cytochrome P450 2C19 (Homo sapiens), sequence (P33261 whole entry, looked up): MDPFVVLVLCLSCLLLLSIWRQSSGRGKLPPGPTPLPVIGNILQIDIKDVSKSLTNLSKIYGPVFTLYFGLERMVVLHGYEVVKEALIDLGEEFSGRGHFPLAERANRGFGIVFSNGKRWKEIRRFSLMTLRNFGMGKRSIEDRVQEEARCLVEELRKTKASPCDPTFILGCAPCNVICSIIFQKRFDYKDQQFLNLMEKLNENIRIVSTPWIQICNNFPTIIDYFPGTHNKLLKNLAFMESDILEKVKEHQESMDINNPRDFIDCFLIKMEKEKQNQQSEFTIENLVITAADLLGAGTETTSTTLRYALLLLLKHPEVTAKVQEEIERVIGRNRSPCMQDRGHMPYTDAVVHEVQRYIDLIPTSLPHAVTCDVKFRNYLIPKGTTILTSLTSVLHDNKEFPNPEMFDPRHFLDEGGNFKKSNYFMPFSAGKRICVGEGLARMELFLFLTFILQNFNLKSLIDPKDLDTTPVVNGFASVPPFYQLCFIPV

Experiment [4] has as its target Cytochrome P450 3A4 (Homo sapiens) (UniProt P08684). The experiment in a line: qHTS Assay for Activators of Cytochrome P450 3A4 (AID 885). Also: nearly all actives have a fitted effect of over 65% in size. In a few lines:
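Using 20nM recombinant human CYP3A4 in potassium phosphate (200mM), substrate Luciferin-PPXE at 25uM, luminescent luciferin detection followed a 60-min RT NADPH reaction; data scaled to 57 uM ketoconazole.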

Experiment [5] in a line: Confirmation and Secondary Assay for Modulators of Hemoglobin Beta Chain Splicing at IVS2 654 locus (AID 910).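 Also: HeLa cells stably carrying EGFP split by mutant beta-globin IVS2-654 intron; % of control where 0% means no effect.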 Put shortly: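 HeLa cells stably expressing EGFP interrupted by β-globin IVS2-654 intron, seeded overnight in Opti-MEM/2% FCS, then treated 2 days at 37 °C. Restored splicing read as total peak GFP intensity per well by laser scanning cytometry (488 nm excitation, 500–520 nm emission); 500 nM antisense PNA as control.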

Experiment [6] in a line: Confirmation and Secondary Assay for Modulators of Hemoglobin Beta Chain Splicing at IVS2 705 locus (AID 930).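 Also: HeLa cells stably expressing the EGFP-705 splicing reporter; series mostly up to about 46 µM; % of control where 0% means no effect.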 In a few lines:
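HeLa cells stably carrying EGFP interrupted by mutant beta-globin IVS2-705 intron (CMV-driven) were seeded at 500 cells/well, treated next day with compound for 2 days at 37C; corrected splicing restores EGFP, read as total peak GFP intensity per well.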

Experiment [7] can be described thus: qHTS Assay for Identification of Small Molecule Agonists for Hypoxia Response Element Signaling Pathway (AID 914; active = well fitted activation curve with a large enough effect in the signal ratio, with a control signal flat, not every such curve was filed as active; the % refers to the signal ratio; also: % of control where 0% means no effect). The conditions noted are these: ME-180 HRE-bla reporter, beta-lactamase ratio, CoCl2, 17 h; hits give high values. In a few lines: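 ME-180 cells carrying an HRE-driven beta-lactamase reporter were treated with compounds in a titration series plus an EC50 level of CoCl2 for 17 h at 37 degrees Celsius; CCF4 readout as the 460nm/530nm ratio gave AC50 values.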

Cytochrome P450 3A4 (Homo sapiens), sequence (P08684 whole entry, looked up): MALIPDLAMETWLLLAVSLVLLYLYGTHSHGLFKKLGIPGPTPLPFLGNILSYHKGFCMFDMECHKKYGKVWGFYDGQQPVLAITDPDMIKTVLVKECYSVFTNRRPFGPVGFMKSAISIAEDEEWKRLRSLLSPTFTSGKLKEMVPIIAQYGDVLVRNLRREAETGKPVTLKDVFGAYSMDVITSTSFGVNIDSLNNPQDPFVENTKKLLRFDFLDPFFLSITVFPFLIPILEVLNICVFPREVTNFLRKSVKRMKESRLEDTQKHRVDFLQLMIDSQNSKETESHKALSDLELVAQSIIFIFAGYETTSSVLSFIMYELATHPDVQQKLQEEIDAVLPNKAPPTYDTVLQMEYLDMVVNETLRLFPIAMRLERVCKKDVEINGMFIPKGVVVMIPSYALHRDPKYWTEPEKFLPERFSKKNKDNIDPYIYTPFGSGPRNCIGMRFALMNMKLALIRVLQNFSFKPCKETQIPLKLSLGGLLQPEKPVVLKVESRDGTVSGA
Cytochrome P450 2D6 (Homo sapiens), sequence (P10635 whole entry, looked up): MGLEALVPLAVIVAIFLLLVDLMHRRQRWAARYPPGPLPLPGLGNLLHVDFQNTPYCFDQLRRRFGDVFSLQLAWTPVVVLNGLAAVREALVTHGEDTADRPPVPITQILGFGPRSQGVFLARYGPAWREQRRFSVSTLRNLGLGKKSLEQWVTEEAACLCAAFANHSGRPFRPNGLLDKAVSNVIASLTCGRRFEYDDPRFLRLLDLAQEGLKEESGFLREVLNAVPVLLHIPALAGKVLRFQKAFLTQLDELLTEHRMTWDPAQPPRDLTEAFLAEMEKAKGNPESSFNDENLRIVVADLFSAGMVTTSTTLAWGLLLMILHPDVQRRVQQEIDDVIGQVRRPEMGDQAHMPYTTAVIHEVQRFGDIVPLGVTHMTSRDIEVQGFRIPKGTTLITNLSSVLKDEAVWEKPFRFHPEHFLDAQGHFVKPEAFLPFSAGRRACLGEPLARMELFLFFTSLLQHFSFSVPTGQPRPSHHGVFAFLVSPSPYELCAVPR

For the compound `CC(=O)c1ccc(OC2C=CC(c3ccc(Cl)cc3)OC2CO)cc1` (stereo unspecified), the activity change, negative = inhibition in experiment [1] is -21.5% [at 11.4 µM]. In addition, the Potency result in experiment [2] was “inactive”. For the same compound, the Potency in experiment [3] is 5.01 µM (active).

Turning to `COc1ccc(-c2cc(=O)c3ccccc3o2)cc1`, in experiment [1], the Potency is 2 µM (active). Further, the Potency entry in experiment [4] is “inactive”. Besides, the result in experiment [5] and in experiment [6] was inactive.

Turning to `CCCc1cc2c(c(=O)o1)C(O)C1OC1C2=O` (stereo unspecified), the activity change, negative = inhibition in experiment [1] was -24% [at 11.4 µM]. Further, the Potency entry in experiment [2] and in experiment [3] was “inactive” in each case.

In the case of `COc1cc(O)c(C(=O)/C=C/c2ccccc2)c(O)c1`, in experiment [1], the activity change, negative = inhibition was -28.7% [at 11.4 µM]. In experiment [2], the Potency entry is “inactive”. Also, the Potency in experiment [3] was 1.58 µM (active).

Take `CC(=O)c1c(O)cc(O)cc1O`: the Potency in experiment [1] was 3.16 µM (active). The outcome in experiment [5] was inactive.

As for `COc1ccc(COC(=O)N/N=C2/C[C@@H](O)[C@@H](O)[C@@H]3[C@@H]4C(=O)N(c5cccc(Oc6ccccc6)c5)C(=O)[C@H]4CC[C@H]23)cc1`, the Potency in experiment [1] was 3.16 µM (active). Further, in experiment [4], the activity change, positive = activation is -68.2% [at 11.4 µM]. The activation in experiment [7] is -10.1%.

For `COC(=O)CC1=COC2OCC3=CC[C@@H]1C32` (stereo partly specified), the activity change, negative = inhibition in experiment [1] is -15.8% [at 11.4 µM]. The Potency entry in experiment [2] and in experiment [3] was “inactive” each time.

`COC(=O)NC(/C(C(=O)OC)=C(\C)NCc1ccccc1)c1ccc(Cl)cc1` (stereo unspecified): the activity change, negative = inhibition in experiment [1] is -24.6% [at 11.4 µM]. In experiment [3], the Potency was 5.01 µM (active).

`CCOC(=O)OCC1OC(c2ccccc2)C=CC1OC(=O)OCC` (stereo unspecified): the activity change, negative = inhibition in experiment [1] was -18.7% [at 11.4 µM]. The Potency result in experiment [2] was “inactive”. Also, the Potency in experiment [3] was 3.98 µM (active).

Regarding `C=CCOCC1CN2C(CCC(C)C2c2ccc(Br)cc2)C(=O)O1` (stereo unspecified), the activity change, negative = inhibition in experiment [1] is -11.7% [at 11.4 µM]. For the same compound, the Potency entry in experiment [2] and in experiment [3] was “inactive” each time.

As for `C=CCc1cccc(C2NC(C(=O)O)CCC2C)c1` (stereo unspecified), the activity change, negative = inhibition in experiment [1] is -20.1% [at 11.4 µM]. Besides, the Potency result in experiment [2] and in experiment [3] was “inactive” each time.

For `CSCCC(NC=O)C(=O)NC(CC(C)C)C(=O)NC(Cc1ccccc1)C(=O)O` (stereo unspecified), the Potency result in experiment [1] is “inactive”. The call in experiment [5] was inactive.

In the case of `C#CCCCO/N=C1/C[C@@H](O)[C@@H](O)[C@@H]2[C@@H]3C(=O)N(C4CCCCC4)C(=O)[C@H]3CC[C@@H]12`, the Potency in experiment [1] was 3.16 µM (active). Besides, in experiment [4], the activity change, positive = activation is -78.4% [at 11.4 µM]. For the same compound, the activation in experiment [7] was -13.1%.

For the compound `COc1ccc(/C=C/C(=O)c2ccccc2O)cc1`, the activity change, negative = inhibition in experiment [1] is -17.2% [at 11.4 µM]. In addition, the Potency in experiment [2] was 3.16 µM (active); in experiment [3], 1.26 µM (active).

With `COc1ccc(O[C@H]2C=C[C@@H](c3ccccc3)O[C@H]2CO/N=C(/C)CCC(=O)OC[C@@H]2O[C@H](c3ccccc3)C=C[C@@H]2Oc2ccc(OC)cc2)cc1`, the Potency in experiment [1] is 3.98 µM (active). Further, the activity change, positive = activation in experiment [4] is -65.1% [at 11.4 µM]. Besides, in experiment [7], the activation is 3.42%.

On to `CC(=O)Oc1c(-c2ccccc2)oc2c(CC=C(C)C)c3c(c(OC(C)=O)c2c1=O)C=CC(C)(C)O3`, for which, in experiment [1], the Potency is 10 µM (active). Moreover, the Potency result in experiment [4] was “inactive”. Also, the outcome in experiment [6] was inactive.

For the compound `CCOC(=O)OCC1OC(c2ccc(C(C)=O)cc2)C=CC1Oc1ccc(-c2ccccc2)cc1` (stereo unspecified), the activity change, negative = inhibition in experiment [1] was -27.8% [at 11.4 µM]. The Potency entry in experiment [2] and in experiment [3] was “inactive” in each case.

Take `COC(=O)NC(c1ccc(F)cc1)C(C(C)=O)C(=O)OC` (stereo unspecified): in experiment [1], the activity change, negative = inhibition is -15% [at 11.4 µM]. Also, the Potency entry in experiment [3] is “inactive”.

As to `CC(C)CC1OCCC=CC1C` (stereo unspecified), the activity change, negative = inhibition in experiment [1] is -2.57% [at 11.4 µM]. Moreover, the Potency entry in experiment [3] is “inactive”.

With `CCC(=O)[C@]12O[C@@]3(C4C(=O)OCCC41)N(Cc1ccccc1)C(C)=C(C(=O)OC)C(c1ccccc1)N3C2=O` (stereo partly specified), the Potency in experiment [1] was 1.26 µM (active). The Potency entry in experiment [2] and in experiment [3] was “inactive” throughout.

As to `CCOC(=O)OCC1OC(C#Cc2ccc(C(C)(C)C)cc2)C=CC1OC(=O)OCC` (stereo unspecified), the activity change, negative = inhibition in experiment [1] is -12.4% [at 11.4 µM]. The Potency result in experiment [2] and in experiment [3] was “inactive” throughout.

With `CCOC(=O)OCC1OC(c2ccccc2)C=CC1Oc1ccc(F)cc1C` (stereo unspecified), the activity change, negative = inhibition in experiment [1] was -28.9% [at 11.4 µM]. In addition, the Potency result in experiment [2] was “inactive”. The Potency in experiment [3] is 2 µM (active).

For the compound `Cc1ccccc1OC1C=CC(C#Cc2ccc(Br)cc2)OC1CO` (stereo unspecified), the activity change, negative = inhibition in experiment [1] is -26.7% [at 11.4 µM]. The Potency result in experiment [2] and in experiment [3] was “inactive” each time.

With `COc1ccc(-c2cc(=O)c3ccccc3o2)cc1OC`, in experiment [1], the Potency is 7.94 µM (active). Also, in experiment [4], the Potency result is “inactive”. Further, in experiment [6], the call was inactive.

On to `CCC(=O)[C@@]1(O)C(=O)N2C(=C3C(=O)OCCC31)N(Cc1ccccc1)C(C)=C(C(=O)OC)C2c1ccccc1` (stereo partly specified), for which the activity change, negative = inhibition in experiment [1] was -16% [at 11.4 µM]. For the same compound, the Potency entry in experiment [2] and in experiment [3] was “inactive” each time.
